Screening data as filed in PubChem BioAssay.
HCV inh = HCV inhibition; hit rate 3.4% among 340,000; Huh7.5.1 HCVcc-Cre infection, luciferase reporter, 44 h; Potency, µM (series often up to 41.8 µM), inactives show at the top dose activity change, negative = inhibition, hits mostly inhibitors; note: potency is the fitted concentration of half-maximal effect
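Luciferase read-out (15 sec integration) after a 15 min room-temperature substrate step quantifies HCVcc-Cre infection. Cells, 1,000 per well, had compound added 4 h post-plating, then virus at ~0.5 moi, and were cultured 44 h.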
Pf growth 96h = inhibits malaria parasite growth, 96 h | P. falciparum luciferase reporter growth, 96 h | Potency, µM (doses to about 28.7 µM), for the others: at the highest dose activity change, negative = inhibition, actives largely listed as inhibitors | hit rate 6.9% among 320,000 | AID 504834; note: potency is the fitted concentration of half-maximal effect
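Readout is luminescence from an integrated firefly luciferase in P. falciparum. Red cells, 2% hematocrit and 0.05% parasitemia final, were cultured with compound through two parasite generations (96 hours) at 37 C, 5% CO2.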
MARV entry inh = blocks Marburg virus binding to or entry into cells; Marburg virus pseudotyped entry inhibition, cell reporter; Potency, µM (highest dose often 37.8 µM), for inactives: at the highest dose activity change, negative = inhibition, hits mostly inhibitors; hit rate 1.8% among 300,000; calls by dose curve; tested in HEK293 cells; note: potency is the fitted concentration of half-maximal effect
HCMV inh = human cytomegalovirus inhibition; HFF cells, HCMV-luciferase reporter, 72 h; active compounds read low; activity change, negative = inhibition, % at 57.5 µM; hit rate 4.5% among 410,000; AID 1259415; in the data active = activity change below about -60%; inconclusive = no clear call, values can overlap the other calls; inactive = above about -39%
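Inhibition of viral replication was scored as loss of reporter luminescence in HFFs infected with HCMV-luciferase (MOI 1 PFU/cell) for 72 h; compounds tested at 2 doses, normalized to buffer and Salinomycin controls.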
Pf growth 48h = inhibits P. falciparum growth in the first generation, 48 h; Potency, µM (doses to about 28.7 µM), for inactives: at the highest dose activity change, negative = inhibition, most hits filed as inhibitors; P. falciparum luciferase growth in erythrocytes, 48 h; hit rate 5.9% among 310,000; note: potency is the fitted concentration of half-maximal effect
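Luminescence readout; reporter = integrated firefly luciferase in P. falciparum. RBC culture at 2% hematocrit, 0.1% parasitemia final, 37 C/5% CO2; decreased signal taken as growth inhibition.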
LASV entry inh = Lassa virus entry inhibition; Potency, µM (series often up to 37.9 µM), without a hit: top-dose activity change, negative = inhibition, hits mostly inhibitors; hit rate 1.2% among 300,000; Lassa virus pseudotype entry inhibition, cell reporter; calls by dose curve; tested in HEK293 cells; note: potency is the fitted concentration of half-maximal effect; nearly all actives have a fitted effect of over 50% in size
* = called active by the depositor; ? = inconclusive; · = no result given; [ ] = another dose, or the depositor's remark. Only some compounds are listed: those with a hit (about 14% of all), similar ones and a draw of the others. Unless noted, calls come from the whole dose curve; as a rule, active = well fitted inhibition curve with a large enough effect; inconclusive = small, poorly fitted or top-dose-only effect, or another doubt; inactive = no such curve, though single readings can be large or run the other way. % is set by controls: 0 for no effect and ±100 for the full control effect.

SMILES	HCV inh	Pf growth 96h	MARV entry inh	HCMV inh	Pf growth 48h	LASV entry inh
Cc1ccc(C(=O)/C=C/NNC(=O)c2ccccc2O)cc1	0.6%	-20.5%	·	17.1	15.6%	·
CC(=O)/C(=N\Nc1ccccc1)Oc1ccc([N+](=O)[O-])cc1	8.9%	10.4µM*	-10.7%	1.5	9.28µM*	-4.5%
CC(C)c1ccc(NC(=O)CSc2nc(=O)n(CCCN3CCOCC3)c3c2CCCC3)cc1	?	?	?	-25.0	?	-20.4%
COc1ccc(COC(=O)c2sc3nc4n(c(=O)c3c2C)CCC4)cc1	?	?	?	-5.2	9.28µM*	-12.4%
O=C1C2CC=C(Cl)CC2C(=O)N1CCC[n+]1cccc2ccccc21 (centres undefined)	-6.6%	?	?	-10.8	9.28µM*	19.0%
C=C[C@@]1(C)CC(=O)[C@@]2(O)[C@@]3(C)[C@H](O)CCC(C)(C)[C@@H]3[C@H](O)[C@H](OC(C)=O)[C@]2(C)O1	·	·	-28.7%	·	·	·
Cc1cc(C)c(NC(=O)C2CC3CCC2C3)c(C)c1 (centres undefined)	10.2%	25.0%	·	0.9	10.4µM*	·
CCCCc1nnc2c(N(C)S(=O)(=O)c3ccc(C)cc3)nc3ccccc3n12	7.9%	11.7µM*	3.8%[46.1 µM]	21.3	?	26.4%
CCC(=O)Nc1ccc(N2CCC(C)CC2)cc1	6.9%	10.4µM*	16.0%	27.6	-16.9%	5.3%
O=S(=O)(NCCC1=CCCCC1)c1ccccc1Br	6.3%	?	7.6%	-32.0	?	?
Cc1cc(-c2csc(NC(=O)c3ccc(=O)n(C)n3)n2)c(C)n1CC1CCCO1 (centres undefined)	?	7.38µM*	-42.3%	·	?	-5.1%
CN1OC(C)(CC(=O)NCc2ccccc2)N=C1c1ccccc1 (centres undefined)	·	·	·	-7.7	·	·
Oc1ccc(N2CCN(C(c3ccncc3)c3nnnn3C3CCCC3)CC2)cc1 (centres undefined)	-13.3%	?	-5.4%	20.3	?	-4.0%
C[C@H](O)[C@@H]1C(=O)N2CCc3ccc(-c4cccc(F)c4)cc3[C@@H]2C[C@@H]1N(C)C(=O)Nc1ccccc1	-15.5%[8.37 µM]	·	·	-13.7	·	·
Cc1c(C(=O)NCCN(C)C)oc2c1-c1nn(Cc3ccccc3Cl)cc1CC2	·	·	·	-11.4	·	?
Cn1c(Sc2ccc(Br)cc2)c(C=O)c2ccccc21	?	?	?	-30.1	?	10µM*
COc1cccc(N2CC(NC(=O)COc3ccccc3F)CC2=O)c1 (centres undefined)	·	·	·	-36.2	·	0.0%[46.1 µM]
COc1cccc(NC(=O)CN(C)C(=O)c2ccc(-c3ccc(Cl)cc3)o2)c1	-5.1%	5.86µM*	?	?	1.65µM*	1.1%
CCCCNC(=O)C1(C)CCN1C(=O)c1ccc(OC)c(C(F)(F)F)c1 (centres undefined)	·	·	·	-20.4	·	·
CCN1CCN(C(=O)Nc2ccc(Cc3ccc(NC(=O)N4CCN(CC)CC4)cc3)cc2)CC1	?	10.4µM*	?	?	?	-12.0%
CSc1nnc2c(n1)OC(c1cccc(O)c1Cl)Nc1ccccc1-2 (centres undefined)	·	·	2.2%[46.1 µM]	28.3	·	6.6%[46.1 µM]
CCOc1cc(CNC(=O)C2COc3ccccc3C2)cc(OCC)c1OCC (centres undefined)	·	·	·	15.6	·	-2.7%[46.1 µM]
CCc1ccc(-c2nc3c(c(SCc4ccccc4)n2)Cc2c(CO)cnc(C)c2O3)cc1	·	·	·	-1.3	·	12.5%[46.1 µM]
Cc1cc(C)nc(/N=C(\N)Nc2cccc(OCc3ccccc3)c2)n1	?	?	·	-72.6*	?	·
COc1ccc(CCNC(=O)c2cc(-c3ccc(Cl)cc3)on2)cc1OC	·	·	-8.8%[46.1 µM]	-9.6	·	?
SMILES	HCV inh	Pf growth 96h	MARV entry inh	HCMV inh	Pf growth 48h	LASV entry inh
O=[N+]([O-])c1ccc(N/N=C/c2ccc[nH]2)cc1	1µM*	?	?	?	-23.0%	?
CCCCc1nnc(NC(=O)C2CCN(c3ncnc4sc(C)c(C)c34)CC2)s1	-5.2%	?	0.2%	-31.2	?	2.2%[46.1 µM]
CCOC(=O)C1CCCN(S(=O)(=O)c2ccc(C)cc2)C1 (centres undefined)	14.6%	33.1%	?	30.2	-12.2%	-6.2%
Cc1cc2c(cc1S(=O)(=O)NCc1ccc(F)cc1)n(C)c(=O)c(=O)n2C	·	·	·	-8.5	·	11.1%[46.1 µM]
N#CCCn1nc(-c2ccccc2)cc1Nc1ccccc1NC(=O)C(F)(F)F	32.5%	?	8.1%	-3.4	-15.3%	-3.2%
CS(=O)(=O)c1ccc(C(=O)OCC(=O)N2CCOCC2)cc1[N+](=O)[O-]	·	·	·	-79.5*	·	·
COC(=O)c1[nH]c2cccc(OC)c2c1NC(=O)CCN1CCC(C)CC1	-6.0%	1.85µM*	2.3%	-25.4	8.3%	-0.5%
CCCN1CCC(=O)N([C@H](CSc2ccc(OC)cc2)Cc2ccccc2)CC1	-4.8%	2.94µM*	·	-3.4	10.4µM*	·
